Binding signal data for 54 sequences are collected here from PMC7819943, “Rice protein-binding microarrays: a tool to detect cis-acting elements near promoter regions in rice”.

In all, about 68,000 sequences were measured (“fluorescence intensity (a.u.)”: median about 9,100, highest 2% from about 16,000 on). Shown is part of a subset that was picked to be rich in the highest values.

Sequence of OsWRKY34 (Q0JBA9 entry or part of it): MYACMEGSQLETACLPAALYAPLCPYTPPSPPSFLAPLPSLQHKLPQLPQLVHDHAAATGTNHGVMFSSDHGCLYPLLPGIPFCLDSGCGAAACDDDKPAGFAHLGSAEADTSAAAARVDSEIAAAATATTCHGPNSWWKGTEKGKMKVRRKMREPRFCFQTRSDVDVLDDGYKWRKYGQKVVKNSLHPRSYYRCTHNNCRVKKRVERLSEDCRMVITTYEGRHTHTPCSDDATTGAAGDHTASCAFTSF

The assay concerns the target OsWRKY34 (Oryza sativa, UniProt Q0JBA9 1-250). The assay is described as follows: protein-binding microarray (RPBM); PBS, 2% BSA, 51.3 ng/ul salmon testes DNA, 50 uM zinc acetate, 200 nM TF, 25 C, 1 h; high values mean tight binding. The following applies: protein: recombinant; tags: N-terminal polyhistidine and DsRed monomer fusion (pET32a); label: CyDye5-dUTP incorporated in the synthesized complementary strand; 3' TTTTT single-stranded linker to array surface; dsDNA, one strand shown. An outline of the steps:
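Transcription factors were made in E. coli BL21-CodonPlus as N-terminal fusions to a polyhistidine tag and DsRed, then purified on Ni–NTA. After primer extension with Cy5-dUTP and blocking with 2% BSA, a custom Agilent array was exposed for 1 h at 25 °C to 200 nM protein in PBS, 2% BSA, salmon testes DNA and 50 µM zinc acetate. Washed arrays were scanned on an Axon 4000B, and the binding signal is per-feature fluorescence intensity in arbitrary units.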
As for “TCTTTCTTCCATTGCACCTAGCTTTCATCTTCTTCTCTTCCGGAGTCACCTAGTGCAG”, the binding signal is 14200 fluorescence intensity (a.u.).
As to “GCAAAAGCCAAACTGAATTCCCGACGCGTGCGCGCGCGCACGGAGTCACCTAGTGCAG”, the binding signal was 8180 fluorescence intensity (a.u.).
The same measure for “GACTTTTTAGCACATGTTTAACCGTTCGTCTTATTCAAAACGGAGTCACCTAGTGCAG”: 12100 fluorescence intensity (a.u.); for “TGTGGTGCGTGCCGCGTGCGGGAGGGCAGGGTGAGGTGAGCGGAGTCACCTAGTGCAG”: 8810 fluorescence intensity (a.u.); for “ACCTCTTCCTCGACGCCGCCGCCGACCACCACCCCGCCGGCGGAGTCACCTAGTGCAG”: 8670 fluorescence intensity (a.u.).
The same measure for “CAAATTACTACTACCTCCGTCCCAAAATAATTGCATTTCTCGGAGTCACCTAGTGCAG”: 8950 fluorescence intensity (a.u.); for “CATTGTGCGCTCTGGAGAGGCTCCAAACCACCATTGTTCGCGGAGTCACCTAGTGCAG”: 8090 fluorescence intensity (a.u.).
Take “TCTCGCTCCTCATGCTCCTCTCCCGGCGGCGACGCTATGCCGGAGTCACCTAGTGCAG”: the binding signal was 8080 fluorescence intensity (a.u.).
To “CTCGCTAGCCCTCTGAACCTTGCAGTTTGTTGTTTGCACCCGGAGTCACCTAGTGCAG” belongs 13600 fluorescence intensity (a.u.).
The same measure for “CTTGGAGGTGGTTCAGGTGGAGGCGGCGGTCTCGGAGGTGCGGAGTCACCTAGTGCAG”: 9240 fluorescence intensity (a.u.).
“CCCTCCCTGGCCGTCGTGCCCGCCGCTGCTCGCCTTCGGCCGGAGTCACCTAGTGCAG”: the binding signal is 10100 fluorescence intensity (a.u.).
The same measure for “CAGCTCGAGCTGTTTGCTTGTGGGGTTCTTGTTTTTCTTTCGGAGTCACCTAGTGCAG”: 8020 fluorescence intensity (a.u.); for “TTGTTACTTTAATTTGTACATCATCATGCGGGTCCGTATACGGAGTCACCTAGTGCAG”: 16600 fluorescence intensity (a.u.); for “ATTCTCTAAATGTTTGACGCTGTTGACTTTTTAAAACATGCGGAGTCACCTAGTGCAG”: 16600 fluorescence intensity (a.u.).
The same measure for “CGGTAGGGCGAGCACGGGTGGGGTTGGTGGTGATTTTTTTCGGAGTCACCTAGTGCAG”: 20800 fluorescence intensity (a.u.).
In the case of “GATCCTCTGTTTTATCTACGCGTTCCTATCAAATTCCTTTCGGAGTCACCTAGTGCAG”, the binding signal is 16800 fluorescence intensity (a.u.).
The same measure for “CGTTTCAAAATATTTAACACCGTTGACTTTTTAGTACGTGCGGAGTCACCTAGTGCAG”: 31100 fluorescence intensity (a.u.); for “GTGTGTGTTTTTGCAAAAGTTTTCTATAGAAAAGTTACATCGGAGTCACCTAGTGCAG”: 8210 fluorescence intensity (a.u.); for “TTAACCACAGTGCCGTTCTCTAGCCACCATCTCAGCAGCACGGAGTCACCTAGTGCAG”: 8220 fluorescence intensity (a.u.).
To “GCGTTACATACATCCTTATTATGTTGTTCATGTTTATAAACGGAGTCACCTAGTGCAG” belongs 8240 fluorescence intensity (a.u.).
For the sequence “GTACACGTTACCCGCGTGGGTGTGGGTATGGGGATGATTTCGGAGTCACCTAGTGCAG”, the binding signal was 11700 fluorescence intensity (a.u.).
The same measure for “CTCCCTCCATCCCAAAATGTTTGACGCCGTTGACTTTTTACGGAGTCACCTAGTGCAG”: 15900 fluorescence intensity (a.u.); for “GCACACCCTCGCTCTGACGACCCTGTCACGTTGAGCTACGCGGAGTCACCTAGTGCAG”: 8240 fluorescence intensity (a.u.); for “AGCCATCTTAAGTTAGGAACAGTTTCTTTTTTTAGAACTACGGAGTCACCTAGTGCAG”: 8290 fluorescence intensity (a.u.).
The same measure for “AAACGTCAAAAGACTCAAAACCCAAAACCCGCGTGCTGACCGGAGTCACCTAGTGCAG”: 8030 fluorescence intensity (a.u.).
The same measure for “ATTGGATCGGATCAGATCCCTTTTGCGCACCACTCGCCTTCGGAGTCACCTAGTGCAG”: 8750 fluorescence intensity (a.u.); for “AGCCAGTTTTCTCCACCCTCGTTTTCCGCGCACATGTTTTCGGAGTCACCTAGTGCAG”: 17600 fluorescence intensity (a.u.); for “CACCGTTGACTTTTTGACCAACGTTTGACCCTTTGTTTTACGGAGTCACCTAGTGCAG”: 57700 fluorescence intensity (a.u.).
Consider “TGGGTTTGTGGGTTATGTTTCGGTGCGTGCCGATAGTATACGGAGTCACCTAGTGCAG”, for which the binding signal is 14300 fluorescence intensity (a.u.).
To “CTTGGTGGTTCTTTTCTTCTTCTAGATTTATCCCCATTTTCGGAGTCACCTAGTGCAG” belongs 16700 fluorescence intensity (a.u.); to “ATATATATATATATATATATAGACGTATTCCTGTATCCGCCGGAGTCACCTAGTGCAG”, 21000 fluorescence intensity (a.u.); to “GGATTTTTGACGGGGTTTTGCAACGGACTTGACTTGTTTACGGAGTCACCTAGTGCAG”, 8320 fluorescence intensity (a.u.).
The same measure for “AACAAGGGAGGGAGGGGCGGCGATCTCCATCTGGCGAGCACGGAGTCACCTAGTGCAG”: 10900 fluorescence intensity (a.u.); for “AACCTCAATTTTGTTTGTTTTGCCTTTTGGTTCAAATACTCGGAGTCACCTAGTGCAG”: 8180 fluorescence intensity (a.u.).
On to “CAAGGAGGGAGTTGATGGTGGGATTGATCATGGGAGTTATCGGAGTCACCTAGTGCAG”, for which the binding signal was 8560 fluorescence intensity (a.u.).
As to “ATTTTTATAGTATTACATCTACGTGTAAAGTTTCATCTTTCGGAGTCACCTAGTGCAG”, the binding signal is 8260 fluorescence intensity (a.u.).
The same measure for “CTTCTGCTGCTTCTCTCTCTCTCTCTGTGTCTAGTCTACCCGGAGTCACCTAGTGCAG”: 9420 fluorescence intensity (a.u.); for “ATATTTTCCGCCTACCCTGTACGCACGTTTATATACACAACGGAGTCACCTAGTGCAG”: 9400 fluorescence intensity (a.u.); for “CAGTAATTGTCACTATCTTATTACACATTATTCTGTCCAGCGGAGTCACCTAGTGCAG”: 8060 fluorescence intensity (a.u.).
The same measure for “GTAATTTAATGTTCATTATGGTGTTTCTTAATTGTTTTTTCGGAGTCACCTAGTGCAG”: 9320 fluorescence intensity (a.u.); for “AAATGTGGTTTTGATGGTTTCCAACATATATTTATCGGTTCGGAGTCACCTAGTGCAG”: 8570 fluorescence intensity (a.u.).
The same measure for “CTCTCTTCTTTTTATCTTATTCATATGTATTTATAGCTGACGGAGTCACCTAGTGCAG”: 10500 fluorescence intensity (a.u.); for “TGACTTTTTAGTACGTGTTTGATCATTCGTCTTATTCAAACGGAGTCACCTAGTGCAG”: 10800 fluorescence intensity (a.u.); for “CCAAGGGTGGGGCCTCTCGTCGTCTCGTCTCCTCTCGTCTCGGAGTCACCTAGTGCAG”: 20400 fluorescence intensity (a.u.).
Take “TTTCCAACCTGATCGGGTGCTGCCTTTTCATTCTTCCCTCCGGAGTCACCTAGTGCAG”: the binding signal is 8430 fluorescence intensity (a.u.).
The same measure for “TGGCTCTCTCGCTCCTATGTGGCTATGTCTGTCTACCTAACGGAGTCACCTAGTGCAG”: 10800 fluorescence intensity (a.u.); for “CCAGAACGGCCGGTCAACGGCACCGTTGACCGTATGAGGGCGGAGTCACCTAGTGCAG”: 52400 fluorescence intensity (a.u.); for “ATGGTGGTTCTAATTCTGTTGGTTGACTGCTCTCTGAAATCGGAGTCACCTAGTGCAG”: 13300 fluorescence intensity (a.u.).
To “TCGGCCCGAGCGGTGGCGGTGGCGGTGGCGGAGGAGGAGGCGGAGTCACCTAGTGCAG” belongs 10100 fluorescence intensity (a.u.).
The same measure for “GTGTATTTATGGTTTTTTTTTCAACGTTTGACCATCCGTTCGGAGTCACCTAGTGCAG”: 12300 fluorescence intensity (a.u.); for “TGTCTTTATTAAGTGCAAATGTATTTGGATTCCAACCCTTCGGAGTCACCTAGTGCAG”: 8180 fluorescence intensity (a.u.); for “TGAAGCATGTGGTGGGCATTTTCGTCTTTCTCGAATTCATCGGAGTCACCTAGTGCAG”: 9980 fluorescence intensity (a.u.).
Consider “GACTGATTTGTTTTTTTTTTCTCCCGGTTTTTTCGACGGACGGAGTCACCTAGTGCAG”, for which the binding signal is 9270 fluorescence intensity (a.u.).
On to “TTTGTGTGTGTGTTGTTGGTCGGGTGGGGTCGCCGGCGCCCGGAGTCACCTAGTGCAG”, for which the binding signal is 20100 fluorescence intensity (a.u.).
